sdo1 growth = restores growth of sdo1-depleted yeast; S. cerevisiae sdo1-depleted JHY4D growth rescue, OD600 30 h; stronger effect = higher value; pdr5 snq2 efflux-pump mutant strain; z-score at 10 µM; 0.21% of 140,000 active;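 active = z-score above 3 at both the 24 hr and the 30 hr optical density reads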
ROMK primary = modulates human ROMK potassium channel activity. Tet-inducible ROMK, thallium flux fluorescence; actives lie on both sides. B-score at 10 µM. 2% of 130,000 active. AID 1918;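 active = signal ratio slope over the read window, or its plate-corrected B-score, at least 3 SD from the plate mean, either direction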;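 note: B-score of the F/F0 ratio slope over 7 to 12 s after thallium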
Insulin prom inh = TRM-6 insulin promoter activity inhibition | TRM-6 cells (human fetal islet line), insulin promoter-eGFP reporter, imaging; reporter expression induced with tamoxifen | inhibition, % at 2 µM | 0.9% of 130,000 active | AID 1273;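 active = inhibition above the mean plus 3 SD, with well images judged a real hit on visual review, cut at about 60% in these data, passing the limit was not always enough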
Measles CPE = protection of cells from measles virus; Measles virus-infected cells, CPE protection, absorbance; protection (pct of control), % at 4 µM; 1.5% of 140,000 active; in the data active = protection mostly above about 24%, no sharp cut-off; inactive = mostly below about 26%
ROMK hit retest = human ROMK channel modulation, retest confirmation; normalized thallium flux (F/F0 slope) at 10 µM; ROMK thallium flux, fluorescence ratio; stronger effect = lower value; 54% of 3,000 active; shares compounds with ROMK primary; AID 1917;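 active = Flux at 10 µM at least 3 SD below or above vehicle control mean in one or both replicates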
A number is an active result. Shown are actives, neighbours in structure and some others; about 3% of the full set was active somewhere.

What do the screens show for `CC(=C\c1ccccc1)/C=C1/SC(=S)N(C(C(=O)O)C(C)C)C1=O` (configuration not stated)?
ROMK hit retest: inactive

Results for CC1(C)NC(=O)N(CCCCOc2ccc(Br)cc2Cl)C1=O ?
sdo1 growth: inactive; ROMK primary: inactive; Insulin prom inh: inactive; Measles CPE: inactive

What do the screens show for `c1cncc(C2OCC3(CO2)COC(c2cccnc2)OC3)c1` (configuration not stated)?
ROMK primary: inactive; Insulin prom inh: inactive

How did Cc1ccc(C)c(OCC(=O)N/N=C\c2cccn2C)c1 do in these assays?
ROMK primary: inactive; Insulin prom inh: inactive

How did COc1ccc(/C=N/NC(=O)CCc2c(C)n[nH]c2C)cc1O do in these assays?
sdo1 growth: inactive; ROMK primary: inactive; Insulin prom inh: inactive; Measles CPE: inactive

What do the screens show for `NC1=NC2=C(CCCC2)C2(CCCCC2)S1`?
sdo1 growth: inactive; ROMK primary: -3.1; Measles CPE: inactive; ROMK hit retest: 0.064

What do the screens show for `O=c1c(C=NCCN2CCNCC2)c(-c2ccccc2)[nH]n1-c1ccc([N+](=O)[O-])cc1`?
ROMK primary: inactive

How did COC(=O)CNc1nc(Cl)nc(Nc2ccc(Cl)cc2)n1 do in these assays?
ROMK primary: inactive; Insulin prom inh: inactive

Results for Cc1ccc(-n2nnnc2Sc2ccc(S(=O)(=O)NCCN(C)C)cc2[N+](=O)[O-])cc1 ?
sdo1 growth: inactive; ROMK primary: -3.54; Insulin prom inh: inactive; Measles CPE: inactive; ROMK hit retest: 0.0573

What do the screens show for `O=C(O)c1sc2cc(C(F)(F)F)cnc2c1-c1ccccn1`?
ROMK primary: inactive; Insulin prom inh: inactive

What do the screens show for `CCOc1cc2c3c(c1)C(C)CC(C)(C)N3C(=O)C2=O` (configuration not stated)?
sdo1 growth: inactive; Insulin prom inh: inactive; Measles CPE: inactive

What do the screens show for `CC1CCCCC1NC(=O)/C(C#N)=C/c1ccccc1F` (configuration not stated)?
sdo1 growth: inactive; ROMK primary: -5.8; Insulin prom inh: inactive; Measles CPE: inactive; ROMK hit retest: 0.043

What do the screens show for `CCOC(=O)N1CCN(C(=O)c2ccc3c(=O)n(CCc4ccccc4)c(=S)[nH]c3c2)CC1`?
sdo1 growth: inactive; ROMK primary: inactive; Insulin prom inh: inactive; Measles CPE: inactive

How did COc1cc(CNCCc2ccc(S(N)(=O)=O)cc2)ccc1OCc1ccc(Cl)cc1 do in these assays?
sdo1 growth: inactive; ROMK primary: -2.6; Measles CPE: inactive; ROMK hit retest: 0.058

Results for Cc1ccc(S(=O)(=O)Nc2n[nH]nc2C(=O)NC2CCCCC2)cc1 ?
ROMK primary: inactive; Insulin prom inh: inactive

How did CCOc1cc(/C=N/NC(N)=O)cc(Br)c1OCC(=O)Nc1ccccc1C do in these assays?
sdo1 growth: inactive; ROMK primary: inactive; Insulin prom inh: inactive; Measles CPE: inactive

High-throughput results deposited in PubChem by several laboratories.
